# ChEMBL document CHEMBL3988442, “University of Dundee, Small-Polar-MMV Screening Library” (2021)
# For some of these results: Potency and affinity values are given separately.
# How the values were obtained:
# Set-up in all cases: scale not given: direction of the effect not stated beside the values
# [1] = target: Protein translocase subunit SecA (Escherichia coli (strain K12)) (UniProt P10408); assay: Assay to Identify E. coli SecA ATPase Inhibitors; assay type: functional; details: 30 µM
# [2] = target: T1, Ubiquitin-activating enzyme e1, putative (Leishmania donovani (strain BPK282A1)) (UniProt E9BSI1); assay: Leishmania donovani Ubiquitin Activating Enzyme (LdE1); assay type: functional; details: 30 µM
# T1 sequence (whole entry): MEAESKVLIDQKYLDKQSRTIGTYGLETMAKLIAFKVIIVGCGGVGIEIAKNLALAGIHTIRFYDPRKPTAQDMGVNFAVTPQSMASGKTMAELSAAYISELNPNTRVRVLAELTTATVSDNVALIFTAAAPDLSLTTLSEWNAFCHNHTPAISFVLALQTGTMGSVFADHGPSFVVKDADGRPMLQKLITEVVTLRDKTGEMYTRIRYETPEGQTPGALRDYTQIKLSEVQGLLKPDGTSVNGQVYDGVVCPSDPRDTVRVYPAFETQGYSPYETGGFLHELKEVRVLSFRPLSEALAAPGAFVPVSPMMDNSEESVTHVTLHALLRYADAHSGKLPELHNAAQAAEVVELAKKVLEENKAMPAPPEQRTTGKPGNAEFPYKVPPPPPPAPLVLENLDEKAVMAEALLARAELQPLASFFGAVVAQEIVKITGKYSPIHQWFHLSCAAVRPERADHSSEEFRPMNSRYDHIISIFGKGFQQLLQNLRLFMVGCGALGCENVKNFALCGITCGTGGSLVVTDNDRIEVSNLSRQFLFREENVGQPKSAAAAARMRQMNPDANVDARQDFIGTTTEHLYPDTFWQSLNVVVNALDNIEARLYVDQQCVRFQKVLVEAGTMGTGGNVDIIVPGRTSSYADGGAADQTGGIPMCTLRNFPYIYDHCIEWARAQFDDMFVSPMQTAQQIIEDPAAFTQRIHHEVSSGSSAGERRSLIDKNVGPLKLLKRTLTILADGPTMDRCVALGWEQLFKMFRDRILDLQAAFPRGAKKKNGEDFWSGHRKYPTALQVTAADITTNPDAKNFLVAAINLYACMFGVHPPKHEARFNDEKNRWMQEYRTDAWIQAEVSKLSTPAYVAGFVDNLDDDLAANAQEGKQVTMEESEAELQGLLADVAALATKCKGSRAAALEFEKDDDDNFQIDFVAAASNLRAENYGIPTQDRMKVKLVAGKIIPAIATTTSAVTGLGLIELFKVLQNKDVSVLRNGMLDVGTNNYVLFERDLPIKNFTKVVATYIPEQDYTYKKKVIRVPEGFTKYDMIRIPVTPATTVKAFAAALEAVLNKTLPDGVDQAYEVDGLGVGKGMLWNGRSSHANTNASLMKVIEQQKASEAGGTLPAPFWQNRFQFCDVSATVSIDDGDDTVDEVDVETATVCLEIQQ
# [3] = target: T2, Aspartate--tRNA(Asp/Asn) ligase (Mycobacterium tuberculosis (strain ATCC 25618 / H37Rv)) (UniProt P9WFW3); assay: Assay for Asp RNA synthetase-1 from Mycobacterium tuberculosis; assay type: functional; details: 30 µM; also: in the data most compounds retested in dose-response had high values
# T2 sequence (whole entry): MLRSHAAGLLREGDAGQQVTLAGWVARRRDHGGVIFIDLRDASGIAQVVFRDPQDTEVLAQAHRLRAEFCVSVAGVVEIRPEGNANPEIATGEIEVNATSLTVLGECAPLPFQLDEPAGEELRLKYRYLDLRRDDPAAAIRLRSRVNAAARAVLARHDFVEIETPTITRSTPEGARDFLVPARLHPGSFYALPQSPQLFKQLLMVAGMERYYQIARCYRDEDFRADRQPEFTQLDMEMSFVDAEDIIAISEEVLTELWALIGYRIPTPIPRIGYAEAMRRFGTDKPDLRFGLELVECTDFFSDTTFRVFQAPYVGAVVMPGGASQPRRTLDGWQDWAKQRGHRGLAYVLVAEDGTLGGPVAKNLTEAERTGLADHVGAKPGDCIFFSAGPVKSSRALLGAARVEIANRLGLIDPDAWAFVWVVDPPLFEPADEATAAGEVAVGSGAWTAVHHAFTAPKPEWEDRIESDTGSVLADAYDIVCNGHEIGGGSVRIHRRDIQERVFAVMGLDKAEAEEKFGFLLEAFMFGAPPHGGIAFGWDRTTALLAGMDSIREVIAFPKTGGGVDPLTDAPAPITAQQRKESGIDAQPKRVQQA
# [4] = target: AMP-activated protein kinase, AMPK (Homo sapiens) (UniProt P54646+O43741+P54619+Q9UGJ0+Q9Y478+Q13131+Q9UGI9); assay: AMP-dependent Kinase enzyme assay. An in vitro enzyme assay that detects ADP turnover that is directly proportional to AMPK activity. This uses naive AMPK that is activated during the assay with MK-8722; assay type: functional; details: 30 µM
# [5] = target: Sialic acid-binding Ig-like lectin 9 (Homo sapiens) (UniProt Q9Y336); assay: Hs-Siglec9 ALPHAscreen SOP 20170721; details: 10 µM
# [6] = test system: Trypanosoma cruzi; assay: Trypanosoma cruzi phosphomannomutase and mannose-1-phosphate guanylyltransferase assay; assay type: functional; details: 10 µM
# [7] = target: T3, Arginase-2, mitochondrial (Homo sapiens) (UniProt P78540); assay: in vitro enzyme assay to detect the production of urea directly proportional to the activity of Arginase II; assay type: functional; details: 33.3 µM; also: in the data most compounds retested in dose-response had high values
# T3 sequence (whole entry): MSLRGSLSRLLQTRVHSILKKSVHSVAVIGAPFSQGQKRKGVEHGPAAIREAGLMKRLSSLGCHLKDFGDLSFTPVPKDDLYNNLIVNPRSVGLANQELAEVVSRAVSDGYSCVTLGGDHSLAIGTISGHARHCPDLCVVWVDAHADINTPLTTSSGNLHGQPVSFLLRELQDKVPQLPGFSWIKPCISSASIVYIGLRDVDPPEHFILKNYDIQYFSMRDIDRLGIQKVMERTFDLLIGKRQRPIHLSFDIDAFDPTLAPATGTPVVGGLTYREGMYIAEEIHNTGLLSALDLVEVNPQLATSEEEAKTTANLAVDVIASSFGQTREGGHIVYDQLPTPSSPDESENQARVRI
# [8] = target: T4, Proteasome subunit beta (Trypanosoma cruzi) (UniProt O96673); assay: Trypanosoma cruzi proteasome chymotrypsin-like activity (TcProtChymo) assay.; also: in the data most compounds retested in dose-response had high values; assay type: functional; details: 9.37 µM
# T4 sequence (whole entry): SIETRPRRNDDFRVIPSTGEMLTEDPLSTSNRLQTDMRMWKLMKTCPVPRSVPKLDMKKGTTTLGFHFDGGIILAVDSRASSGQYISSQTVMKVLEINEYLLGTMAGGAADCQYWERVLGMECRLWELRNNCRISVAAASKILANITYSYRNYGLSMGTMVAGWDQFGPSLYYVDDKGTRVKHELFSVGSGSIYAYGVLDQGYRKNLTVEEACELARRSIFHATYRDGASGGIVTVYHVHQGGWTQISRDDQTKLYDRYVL
# [9] = species: Homo sapiens; assay: To identify inhibition of the IFN signalling (Jak-Stat) pathway via expression of an eGFP reporter gene under the control of an IFN-stimulated response element (ISRE) containing MxA promoter.; assay type: functional; details: 30 µM
# [10] = target: Shiga toxin 2 (Escherichia coli O157:H7) (UniProt P09385+P09386); assay: E. coli 0.157:H7 Shiga Toxin SOP - stx2 screening assay; assay type: functional; details: 30 µM
# [11] = target: T5, Tyrosyl-tRNA synthetase, putative (Trypanosoma cruzi (strain CL Brener)) (UniProt Q4DSP6); assay: Trypanosoma cruzi tyrosyl tRNA synthetase (TcYRS) _High Tyrosine SOP; assay type: functional; details: 30 µM; also: in the data most compounds retested in dose-response had high values
# T5 sequence (whole entry): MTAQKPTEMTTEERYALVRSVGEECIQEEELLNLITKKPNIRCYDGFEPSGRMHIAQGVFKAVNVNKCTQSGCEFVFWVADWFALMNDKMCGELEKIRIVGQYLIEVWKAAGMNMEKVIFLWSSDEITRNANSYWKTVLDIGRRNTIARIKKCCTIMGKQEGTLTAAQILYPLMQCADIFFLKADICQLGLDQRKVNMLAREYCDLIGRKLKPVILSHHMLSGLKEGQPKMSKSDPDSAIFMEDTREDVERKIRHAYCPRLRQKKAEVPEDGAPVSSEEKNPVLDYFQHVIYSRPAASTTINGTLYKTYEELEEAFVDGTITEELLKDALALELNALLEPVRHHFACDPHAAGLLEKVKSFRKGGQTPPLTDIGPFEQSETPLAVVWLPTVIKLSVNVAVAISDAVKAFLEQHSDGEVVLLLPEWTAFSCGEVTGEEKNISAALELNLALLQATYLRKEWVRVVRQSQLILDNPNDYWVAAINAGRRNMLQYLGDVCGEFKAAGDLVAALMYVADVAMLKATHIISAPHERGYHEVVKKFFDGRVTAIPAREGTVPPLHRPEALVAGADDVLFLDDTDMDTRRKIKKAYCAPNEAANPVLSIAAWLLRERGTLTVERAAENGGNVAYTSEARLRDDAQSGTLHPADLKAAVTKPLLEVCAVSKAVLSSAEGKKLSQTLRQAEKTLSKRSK
# [12] = target: T5, Tyrosyl-tRNA synthetase, putative (Trypanosoma cruzi (strain CL Brener)); assay: Trypanosoma cruzi tyrosyl tRNA synthetase (TcYRS) SOP; assay type: functional; details: 30 µM
# [13] = target: Chromo domain-containing protein 1 (Saccharomyces cerevisiae (strain ATCC 204508 / S288c) (Baker's yeast)) (UniProt P32657); assay: ScCHD-1 Enzyme Inhibition Assay; assay type: functional; details: 30 µM; also: in the data most compounds retested in dose-response had high values
# Chromo domain-containing protein 1 (Saccharomyces cerevisiae (strain ATCC 204508 / S288c) (Baker's yeast)), sequence (P32657 whole entry, the tested form may be a part): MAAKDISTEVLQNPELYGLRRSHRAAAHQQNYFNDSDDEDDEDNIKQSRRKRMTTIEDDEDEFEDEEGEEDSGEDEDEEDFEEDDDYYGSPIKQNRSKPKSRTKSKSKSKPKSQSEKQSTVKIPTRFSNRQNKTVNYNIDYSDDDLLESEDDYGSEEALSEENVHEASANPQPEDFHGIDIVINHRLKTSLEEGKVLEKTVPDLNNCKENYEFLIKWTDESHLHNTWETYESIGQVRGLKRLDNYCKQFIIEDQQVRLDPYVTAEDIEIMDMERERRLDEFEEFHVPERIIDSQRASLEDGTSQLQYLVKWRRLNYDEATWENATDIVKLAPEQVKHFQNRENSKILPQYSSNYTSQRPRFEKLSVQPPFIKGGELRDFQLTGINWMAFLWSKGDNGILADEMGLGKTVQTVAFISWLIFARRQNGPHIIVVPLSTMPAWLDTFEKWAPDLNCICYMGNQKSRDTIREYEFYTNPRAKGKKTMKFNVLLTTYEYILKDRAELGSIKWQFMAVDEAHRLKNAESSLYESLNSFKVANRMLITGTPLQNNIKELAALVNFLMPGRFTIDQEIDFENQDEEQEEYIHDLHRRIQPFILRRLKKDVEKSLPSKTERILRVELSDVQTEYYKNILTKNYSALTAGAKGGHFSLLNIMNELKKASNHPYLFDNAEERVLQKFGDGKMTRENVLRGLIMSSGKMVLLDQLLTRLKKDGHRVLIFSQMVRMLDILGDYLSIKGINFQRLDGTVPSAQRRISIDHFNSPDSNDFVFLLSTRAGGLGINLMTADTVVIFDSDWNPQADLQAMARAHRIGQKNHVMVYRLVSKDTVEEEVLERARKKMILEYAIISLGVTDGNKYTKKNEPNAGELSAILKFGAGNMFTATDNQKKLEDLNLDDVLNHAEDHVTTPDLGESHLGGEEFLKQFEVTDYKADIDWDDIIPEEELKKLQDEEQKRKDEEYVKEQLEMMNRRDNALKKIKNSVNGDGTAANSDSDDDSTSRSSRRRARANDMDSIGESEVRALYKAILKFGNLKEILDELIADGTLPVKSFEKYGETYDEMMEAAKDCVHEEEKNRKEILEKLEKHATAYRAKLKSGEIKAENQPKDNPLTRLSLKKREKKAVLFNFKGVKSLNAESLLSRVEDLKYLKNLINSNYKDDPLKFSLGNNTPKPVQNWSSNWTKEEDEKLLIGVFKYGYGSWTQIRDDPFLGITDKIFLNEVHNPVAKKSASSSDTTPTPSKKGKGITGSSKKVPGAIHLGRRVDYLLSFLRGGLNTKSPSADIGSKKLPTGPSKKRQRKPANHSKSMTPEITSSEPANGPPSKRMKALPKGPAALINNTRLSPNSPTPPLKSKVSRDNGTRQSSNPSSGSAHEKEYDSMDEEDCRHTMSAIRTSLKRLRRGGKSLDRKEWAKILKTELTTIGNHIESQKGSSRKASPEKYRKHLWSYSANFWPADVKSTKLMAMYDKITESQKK
# Protein translocase subunit SecA (Escherichia coli (strain K12)), sequence (P10408 whole entry): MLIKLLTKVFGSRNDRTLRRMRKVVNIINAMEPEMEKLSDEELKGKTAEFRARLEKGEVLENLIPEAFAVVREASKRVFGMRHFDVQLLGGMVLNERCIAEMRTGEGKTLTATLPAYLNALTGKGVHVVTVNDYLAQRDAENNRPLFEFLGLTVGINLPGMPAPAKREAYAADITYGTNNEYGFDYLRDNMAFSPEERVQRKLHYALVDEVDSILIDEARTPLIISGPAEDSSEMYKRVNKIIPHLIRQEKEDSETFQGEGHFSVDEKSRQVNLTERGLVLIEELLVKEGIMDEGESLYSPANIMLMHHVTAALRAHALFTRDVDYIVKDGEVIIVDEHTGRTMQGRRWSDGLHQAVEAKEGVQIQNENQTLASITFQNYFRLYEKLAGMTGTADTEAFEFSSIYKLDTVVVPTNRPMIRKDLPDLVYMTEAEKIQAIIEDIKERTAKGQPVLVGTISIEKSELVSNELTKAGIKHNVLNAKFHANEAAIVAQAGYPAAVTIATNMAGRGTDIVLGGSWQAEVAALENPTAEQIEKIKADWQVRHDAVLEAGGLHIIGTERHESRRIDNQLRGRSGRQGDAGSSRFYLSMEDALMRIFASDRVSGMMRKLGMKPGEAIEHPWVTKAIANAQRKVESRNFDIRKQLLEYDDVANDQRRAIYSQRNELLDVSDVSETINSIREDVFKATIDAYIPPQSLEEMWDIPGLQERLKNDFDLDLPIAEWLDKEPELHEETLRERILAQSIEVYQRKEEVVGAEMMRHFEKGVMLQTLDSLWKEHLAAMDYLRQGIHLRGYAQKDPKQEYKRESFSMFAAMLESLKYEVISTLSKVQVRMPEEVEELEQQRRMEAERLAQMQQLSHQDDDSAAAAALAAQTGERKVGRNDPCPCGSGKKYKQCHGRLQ
# Sialic acid-binding Ig-like lectin 9 (Homo sapiens), sequence (Q9Y336 whole entry): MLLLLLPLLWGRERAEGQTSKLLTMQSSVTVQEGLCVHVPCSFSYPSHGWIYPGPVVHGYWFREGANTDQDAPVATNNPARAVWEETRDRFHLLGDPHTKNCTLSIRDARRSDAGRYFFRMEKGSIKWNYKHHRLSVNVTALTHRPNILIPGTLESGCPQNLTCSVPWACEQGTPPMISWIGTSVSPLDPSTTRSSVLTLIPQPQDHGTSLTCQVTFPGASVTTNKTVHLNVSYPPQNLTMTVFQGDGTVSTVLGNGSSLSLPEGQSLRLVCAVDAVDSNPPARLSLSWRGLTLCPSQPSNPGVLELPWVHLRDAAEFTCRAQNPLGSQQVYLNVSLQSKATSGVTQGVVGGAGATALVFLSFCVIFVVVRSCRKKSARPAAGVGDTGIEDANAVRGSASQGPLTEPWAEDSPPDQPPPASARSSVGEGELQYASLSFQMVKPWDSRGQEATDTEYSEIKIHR
SMILES,Percent Effect [1] [%],Percent Effect [2] [%],Percent Effect [3] [%],Percent Effect [4] [%],Percent Effect [5] [%],Percent Effect [6] [%],Percent Effect [7] [%],Percent Effect [8] [%],Percent Effect [9] [%],Percent Effect [10] [%],Percent Effect [11] [%],Percent Effect [12] [%],Percent Effect [13] [%]
O=C(Nc1cccnc1)[C@H]1CN(Cc2nccs2)C[C@H]2OCC[C@@H]12,-4.22,2.67,-1.01,6.75,-6.59,-0.591,-0.233,3.61,15,-17.1,-2.13,-6.41,2.83
COc1ccccc1C1SCC(=O)Nc2n[nH]cc21 (stereo unspecified),-5.34,5.26,6.47,16.6,-1.26,-2.63,15.4,12.6,-13.4,5.55,3.19,2.6,-2.61
Cc1cc(CN2CC[C@H]3C[C@H](C)O[C@@H]3C2)no1,-1.91,18.9,-4.38,-0.664,-1.18,3.23,5.41,9.96,17.4,-1.03,7.57,17.9,1.93
c1cncc(OC[C@]23COC[C@H]2CN(Cc2cccs2)C3)c1,-3.94,5.41,4.12,0.208,-2.85,-2.34,-0.417,6.85,11.9,-3,6.93,15.8,4.29
CCN(CC)C(=O)c1ccc(NC(=O)CNc2ccc(Br)cc2F)cc1,-3.06,10.5,0.958,1.85,-6.58,1.85,-17.8,12,2.22,-41.8,5.32,20.8,-13
Cc1cc(CN2C[C@@H]3COC[C@]3(CN(C)C)C2)no1,-1.63,-2.7,-2.03,7.75,3.28,-3.42,1.59,26.4,-4.54,-2.49,3.24,2.56,-2.67
CS(=O)(=O)N1CCC(C(=O)N2CCC3(CC2)OCCCO3)CC1,-4.7,20.8,3.34,-4.81,-12.3,5.23,3.23,12.2,14.4,-32.1,6.35,21.8,-10.8
